Pf Dd2 growth: blocks in vitro growth of P. falciparum Dd2; P. falciparum Dd2 growth, SYBR Green, 72 h; Potency, µM (titrated, usually from 28.9 µM), for the others: at the highest dose activity, negative = inhibition, most hits filed as inhibitors; actives 4.3% (n = 120,000); active means well fitted inhibition curve with a large enough effect;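 further: plate controls were DMSO vehicle for no effect and reference drug for full effect; nearly all actives have a fitted effect of over 65% in size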
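Infected erythrocytes (Dd2, 0.3% parasitemia, 2.5% hematocrit final) are added to compound in RPMI-1640/Albumax II medium, grown 72 h at 37C in low oxygen, then lysed with saponin/Triton-X containing SYBR Green and read by fluorescence.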
* = called active by the depositor; i = inactive; [ ] = dose if it differs, or a comment. This is one part of a sample in which hits are shown more often than they occur. Potency means the concentration at half of the fitted maximal effect.

SMILES | Pf Dd2 growth
O=C1NCCN2CC3(CCN(S(=O)(=O)c4cccc5cccnc45)CC3)CC12 (stereo not drawn) | -19.7%
CN(Cc1ccccc1)C(=O)[C@H]1O[C@H](CCN2CCN(Cc3ccccc3)CC2)CC[C@@H]1O | 4.47µM*
CC1CCCCN1Cc1nnc2cc(-c3nc(-c4ccccc4)no3)ccn12 (stereo not drawn) | -17.6%
CCCCCOc1ccc(C2c3c(oc4ccccc4c3=O)C(=O)N2c2nc(C)c(C)s2)cc1OCC (stereo not drawn) | 83.2%
COc1cc(NC(=O)Nc2nnc(N3CCCCC3)s2)cc(OC)c1 | -7.7%
COCCOC1CCN(S(=O)(=O)Cc2ccccc2)CC1 | i
CN1C(=O)[C@H]2CN(Cc3cccc(C#N)c3)C[C@H]2C1=O | 55.8%
CCc1ccccc1S(=O)(=O)N1CCC(n2cnnc2C(C)C)CC1 | -7.1%
Cc1ccncc1C(=O)N1CCCC(c2nc(-c3cccnc3)no2)CCNC(=O)CC1 (stereo not drawn) | 0.1%
O=C(O)C1(Oc2ccc(Cl)cc2)CCN(c2cnccn2)CC1 | 19.9%
COc1ccc(N2C(=O)C3(CCCCC3)C2C(=O)NCCCN2CCCC2)cc1 (stereo not drawn) | 4.47µM*
O=C1NCCCCCN(Cc2ccccn2)[C@H]2CCC[C@@H]12 | i
CS(=O)(=O)N1CCCN(C(=O)c2ccncc2)CCNC(=O)CC1c1ccccc1 (stereo not drawn) | -16.4%
CCOC(=O)c1nc(Nc2ccc(C(=O)OC(C)C)cc2)c2ccccc2n1 | 3.16µM*
O=C(Nc1ccc2ncnc(N3CCCCC3)c2c1)c1ccc(F)cc1 | i
Cc1ccccc1CN1C[C@@H]2C(=O)N(Cc3ccc4c(c3)OCO4)C(=O)[C@@H]2C1 | 3.7%
COc1ccc(-c2cc3ccc(O)c(CN4CCOCC4)c3oc2=O)cc1 | 11.2µM*
O=C(CCc1ccccc1)N1CCC2(CC1)CC(N(C(=O)c1ccccc1)C1CC1)CCO2 (stereo not drawn) | -1.8%
CCc1ccccc1NC(=O)N1CC(c2nnc(-c3ccncc3)o2)C2(CCOCC2)C1 (stereo not drawn) | -13.3%
Cc1ccc(CN2C[C@@H]3C[C@H]2C(=O)N(CC2CC2)c2ccccc2O3)cc1 | 10µM*
O=C(c1cccc(F)c1)N1CCC(n2cc(-c3nc(C4CC4)no3)nn2)C1 (stereo not drawn) | i
C=Cc1cccc(CN2CCCC3(CCNC3)C2)c1 (stereo not drawn) | 10µM*
CCCNC(=O)N1CCOc2ccc(CN3CCc4ccccc4C3)cc2C1 | -15.3%
COc1cc(NC(=O)Cn2c(-c3ccc(Cl)cc3)nc(C)cc2=O)cc(OC)c1OC | i
Cn1c(=O)c2c(-c3ccccc3Cl)n(Cc3ccc(Cl)cc3)cc2n(C)c1=O | -23.8%
SMILES | Pf Dd2 growth
COc1cccc(CC2(CO)CCCN(C(=O)c3cn4ccsc4n3)C2)c1 (stereo not drawn) | -21.1%
CCOC(=O)c1c(C)oc2ncnc(Nc3ccc(CC)cc3)c12 | i
COc1ccccc1N1CCN(C(=O)c2ccc(Nc3nc4ccccc4n4nnnc34)cc2)CC1 | 10µM*
Cc1cc(C)c(S(=O)(=O)N2CC(c3nc(-c4ccncc4)no3)C2)cc1C | -21.1%
Cc1nn(C)c(C)c1CCCN(C)C(=O)c1ccc2c(c1)C(O)CCCCCN2C (stereo not drawn) | i
CC1CCN(Cc2c(O)ccc3c(=O)c(Oc4ccccc4Cl)c(C(F)(F)F)oc23)CC1 | 0.631µM*
Cn1cc(C(=O)NCc2nnc3n2C(C(=O)NC2CC2)CC3)cn1 (stereo not drawn) | 5.7%
COc1cccc2c1ccn2CCNC(=O)Cn1nc2c(cc1=O)CCCC2 | -1.7%
CC(=O)N1CC2(CCN(C3COC3)C2)Cc2ccccc21 (stereo not drawn) | -8.8%[44.1 µM]
Cc1cc(C)c(NC(=O)COc2ccc3c(C)cc(=O)oc3c2)c(C)c1 | i
CN(C)C[C@@H]1CN(S(C)(=O)=O)C[C@H]1N | i
O=C(C1CC1)N1CCN(C2CCN(Cc3ccccn3)C2=O)CC1 (stereo not drawn) | 4.9%
CCOc1ccc(NC(=O)c2c(NC(=O)c3ccco3)sc3c2CCC(C(C)(C)C)C3)cc1 (stereo not drawn) | 10µM*
CCN1C(=O)N(c2ccc(C(C)=O)cc2)S(=O)(=O)c2ccccc21 | 30.7%
Cc1ocnc1C(=O)N1CCC2(CC1)c1nc[nH]c1CCN2S(C)(=O)=O | 11.4%
O=c1cc(-c2ccccc2)nc(SCc2nc(-c3ccc(Cl)cc3)no2)[nH]1 | 19.6%
COCC(=O)NC[C@H]1O[C@@H](CC(=O)N2CCN(c3ccccc3OC)CC2)[C@H](O)[C@@H]1O | 24.4%
COc1ccccc1-c1cn2c(n1)CO[C@@H](CNC1CCCC1)C2 | i
COC(=O)c1ccc(OCC2c3cc(OC)c(OC)cc3CCN2C(=O)c2ccc(F)cc2)cc1 (stereo not drawn) | 11.2µM*
O=C1NCc2ccccc2CC12CCCN(Cc1ccnc3ccccc13)C2 (stereo not drawn) | -21.9%
Cc1ccc(C(=O)N2CCC(N3CCNC3=O)CC2)cc1 | 0.5%[44.1 µM]
Cn1c(SCC(=O)Nc2ccc(F)cc2)nc2c([nH]c3ccccc32)c1=O | 17.4%

Screening results deposited in PubChem by National Center for Advancing Translational Sciences (NCATS).
